Results filed as inconclusive are left out. A structure can be active in one record and inactive in another. Active and inactive are the calls of the source. The call rests on the fitted dose curve; in most records, active means well fitted inhibition curve with a large enough effect; inconclusive means small, poorly fitted or top-dose-only effect; inactive means flat fitted curve, though single readings scatter.
Experiments:
Experiment in all cases: qHTS profiling for inhibitors of Plasmodium falciparum proliferation (AID 504749); further: nearly all actives have a fitted effect of over 60% in size
Conditions in all cases: P. falciparum in erythrocytes, SYBR Green DNA, 72 h; series mostly up to 28.7 µM
CP315 = tested on: CP315
How it was run: (§1)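 SYBR Green fluorescence (ex 485 nm, em 535 nm) reports parasite DNA after 72 h compound exposure of infected red cells at 0.3% parasitemia, 2.5% hematocrit; signal normalized to 0.29 uM artemisinin and vehicle wells.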

CP329 = tested on: CP329
How it was run: as §1

DFO2036 = tested on: DFO2036
How it was run: as §1

ECU = tested on: ECU
How it was run: as §1

FAB9 = tested on: FAB9
How it was run: as §1

GB4 = tested on: GB4
How it was run: as §1

HB3 = tested on: HB3
How it was run: as §1

ICS = tested on: ICS
How it was run: as §1

JCK = tested on: JCK
How it was run: as §1

CP297 = tested on: CP297
How it was run: as §1

CP305 = tested on: CP305
How it was run: as §1

CP325 = tested on: CP325
How it was run: as §1

CP335 = tested on: CP335
How it was run: as §1

DIV14 = tested on: DIV14
How it was run: as §1

DIV17 = tested on: DIV17
How it was run: as §1

DIV30 = tested on: DIV30
How it was run: as §1

Dd2 = tested on: Dd2
How it was run: as §1

N140 = tested on: N140
How it was run: as §1

P93_24 = tested on: P93_24
How it was run: as §1

P94_40 = tested on: P94_40
How it was run: as §1

Measured: Potency
Potency means the concentration at half of the fitted maximal effect.

Cc1cccc(C)c1OCC(C)N (stereo unspecified)
active: GB4 13.5 µM
inactive: CP315 | CP329 | DFO2036 | ECU | FAB9 | HB3 | ICS | JCK

CCCCCN(C)CCC(O)(P(=O)(O)O)P(=O)(O)O
inactive: all assays above

C[C@@H](O)[C@H]1C(=O)N2C(C(=O)O)=C(S[C@@H]3CN[C@H](C(=O)N(C)C)C3)[C@H](C)[C@H]12
inactive: all assays above

Clc1ccc(Cn2c(CN3CCCC3)nc3ccccc32)cc1
not listed: GB4 | ICS | CP297 | DIV14 | DIV17 | DIV30 | P93_24
inactive: all other assays above

CCCCC1C(=O)N(c2ccccc2)N(c2ccccc2)C1=O
active: GB4 12 µM | ICS 11.2 µM
inactive: Dd2 | FAB9 | HB3 | JCK
8.91 µM (active) and inactive: ECU

O=C(O)c1c(Cl)c(Cl)c(Cl)c(Cl)c1-c1c2cc(I)c(=O)c(I)c-2oc2c(I)c(O)c(I)cc12
not listed: CP297
inactive: all other assays above

C[N+](C)(C)CCCCCC[N+](C)(C)C
inactive: all assays above

O=C(NCCN1CCOCC1)c1ccc(Cl)cc1
inactive: all assays above

COc1ccc(Cc2nccc3cc(OC)c(OC)cc23)cc1OC
not listed: P93_24
inactive: all other assays above

Cc1cnc(C(=O)O)c[n+]1[O-]
inactive: all assays above

O=C(O)c1cc(-c2ccccc2)nc2ccccc12
inactive: all assays above

NCCS
inactive: all assays above

O=C1Nc2ccc(Cl)cc2C(C#CC2CC2)(C(F)(F)F)O1 (stereo unspecified)
not listed: GB4 | ICS | CP297 | CP335 | DIV14 | DIV17 | P93_24
inactive: all other assays above

O=C1NC(=O)C(c2ccccc2)(c2ccccc2)N1
not listed: CP315
inactive: all other assays above

O=C(O)Cc1cccc2ccccc12
not listed: CP335
inactive: all other assays above

COc1ccccc1N1CCN(CCCNc2cc(=O)n(C)c(=O)n2C)CC1
inactive: all assays above

CCN(CC)C(=O)c1ccc(O)c(OC)c1
inactive: all assays above

CCN(CC)CCNC(=O)c1ccc(N)cc1
inactive: all assays above

CC/C(=C(\c1ccccc1)c1ccc(OCCN(C)C)cc1)c1ccccc1
inactive: CP297 | CP315 | CP329 | DFO2036 | FAB9 | HB3 | JCK
active: DIV14 13.5 µM | GB4 10.7 µM | ICS 12.6 µM

CC1(C)O[C@H]2C[C@@H]3[C@H]4CCC5=CC(=O)C=C[C@]5(C)[C@@]4(F)[C@@H](O)C[C@]3(C)[C@]2(C(=O)CO)O1
not listed: ICS | CP297 | DIV14 | DIV30 | P94_40
inactive: all other assays above

O=c1[nH]cnc2c1ncn2[C@H]1CC[C@@H](CO)O1
active: ICS 10 µM
not listed: GB4 | HB3 | DIV17 | P93_24
inactive: all other assays above

O=C1NCC2(CCN(CCc3ccccc3)CC2)O1
inactive: all assays above

CC(=O)CCCCn1c(=O)c2c(ncn2C)n(C)c1=O
inactive: all assays above

CCN1CCC[C@H]1CNC(=O)c1cc(S(N)(=O)=O)ccc1OC
inactive: all assays above

COCCCCC(=NOCCN)c1ccc(C(F)(F)F)cc1
active: DIV14 6.75 µM | DIV17 6.75 µM | GB4 5.36 µM
inactive: CP315

CCOC(=O)O[C@]1(C(=O)OCCl)CC[C@@H]2[C@H]3CCC4=CC(=O)C=C[C@]4(C)[C@@H]3[C@@H](O)C[C@@]21C
active: CP297 16.9 µM
not listed: CP305 | DIV30
inactive: all other assays above

NC(N)=Nc1nc(CSCC/C(N)=N/S(N)(=O)=O)cs1
inactive: all assays above

CC(=O)O[C@]1(C(C)=O)CC[C@H]2[C@@H]3C=C(Cl)C4=CC(=O)[C@@H]5C[C@@H]5[C@]4(C)[C@H]3CC[C@@]21C
inactive: CP315 | CP329 | DFO2036 | Dd2 | ECU | FAB9 | HB3 | JCK | N140
active: ICS 12.6 µM

CCN(CC)CCOC(=O)c1ccc(N)cc1
inactive: all assays above

CC(=O)N[C@@H](CS)C(=O)O
inactive: all assays above

CCCNC(=O)NS(=O)(=O)c1ccc(Cl)cc1
inactive: all assays above

CC(=O)c1ccc(S(=O)(=O)NC(=O)NC2CCCCC2)cc1
inactive: all assays above

CC1=C(/C=C/C(C)=C/C=C/C(C)=C/C(=O)Nc2ccc(O)cc2)C(C)(C)CCC1
active: CP297 13.5 µM | CP305 15.1 µM | DIV14 16.9 µM | DIV17 16.9 µM | Dd2 11.2 µM | GB4 10.7 µM | HB3 11.2 µM | ICS 11.2 µM | N140 10 µM | P94_40 11.2 µM

CN(C)CCC(c1ccccc1)c1ccccn1 (stereo unspecified)
active: CP335 7.57 µM | DIV14 6.75 µM | DIV17 9.53 µM | GB4 7.57 µM
not listed: CP329 | CP297 | CP305 | DIV30 | P94_40
inactive: all other assays above

From PubChem BioAssay (NCATS)
